# Measured values reported in PubChem BioAssay (NCATS).
# Inconclusive results are not listed. Entries that show only a call come without a potency. Values without a mark were called inactive. Active and inactive are the calls of the source. Calls follow the shape of the dose curve; as a rule, active = well fitted curve in the direction sought with a large enough effect; inconclusive = small, poorly fitted or top-dose-only effect, or another doubt; inactive = no such curve, though single readings can be large; an effect the other way counts as inactive or inconclusive.
# Legend:
# CAOV3 = experiment: Primary qHTS to identify gynecologic anti-cancer compounds using libraries of approved drugs and bioactive compounds (AID 1345084); details: Gynecologic cancer cell panel viability, ATPlite luminescence, 48 h; series mostly up to 57.5 µM; also: nearly all actives have a fitted effect of over 55% in size
# Method in brief: (§1)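 Cell viability after 48 h drug treatment, ATPlite luminescence readout; five doses.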
# Es-2 = experiment: as above; details: Gynecologic cancer cell panel viability, ATPlite luminescence, 48 h; series mostly up to 57.5 µM
# Method in brief: as §1
# HeLa = experiment: as above; details: Gynecologic cancer cell panel viability, ATPlite luminescence, 48 h; series mostly up to 57.5 µM
# Method in brief: as §1
# JEG-3 = experiment: as above; details: Gynecologic cancer cell panel viability, ATPlite luminescence, 48 h; series mostly up to 57.5 µM
# Method in brief: as §1
# OV90 = experiment: as above; details: Gynecologic cancer cell panel viability, ATPlite luminescence, 48 h; series mostly up to 57.5 µM
# Method in brief: as §1
# Tov112D = experiment: as above; details: Gynecologic cancer cell panel viability, ATPlite luminescence, 48 h; series mostly up to 57.5 µM
# Method in brief: as §1
# [1] = qHTS assay to identify inhibitors of the type 1 interferon - major histocompatibility complex class I in skeletal muscle: Counter screen cell viability and HiBit confirmation (AID 1347412); details: iHSKM muscle cells + IFN-b, HiBiT or CellTiter-Glo, 24 h; also: nearly all actives have a fitted effect of over 60% in size
# Method in brief: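 HLA-B*08:01–HiBiT knock-in immortalized human myoblasts (C25cl48) stimulated with 4.0 ng/ml human IFN-beta and dosed with compound in a 12-point 1:3 titration (top final 46 uM). After 24 hrs at 37 C, HiBiT lytic luminescence or CellTiter Glo ATP read out.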
# CASKI = experiment: Primary qHTS to identify gynecologic anti-cancer compounds using libraries of approved drugs and bioactive compounds (AID 1345084); details: Gynecologic cancer cell panel viability, ATPlite luminescence, 48 h; series mostly up to 57.5 µM; also: nearly all actives have a fitted effect of over 55% in size
# Method in brief: as §1
# SKOV3 = experiment: as above; details: Gynecologic cancer cell panel viability, ATPlite luminescence, 48 h; series mostly up to 57.5 µM
# Method in brief: as §1
# Tov-21-G = experiment: as above; details: Gynecologic cancer cell panel viability, ATPlite luminescence, 48 h; series mostly up to 57.5 µM
# Method in brief: as §1
# Hek293T = experiment: as above; details: Gynecologic cancer cell panel viability, ATPlite luminescence, 48 h, control line for the selectivity index; series mostly up to 57.5 µM
# Method in brief: as §1
# PA-1 = experiment: as above; details: Gynecologic cancer cell panel viability, ATPlite luminescence, 48 h; series mostly up to 57.5 µM
# Method in brief: as §1
# Potency is read from the fitted curve at half-maximal effect.
smiles,measurement,setting,value
C[C@H](Nc1ncnc2nc[nH]c12)c1cc2cccc(Cl)c2c(=O)n1-c1ccccc1,Potency,CAOV3,inactive
same,Potency,Es-2,inactive
same,Potency,HeLa,inactive
same,Potency,JEG-3,inactive
same,Potency,OV90,inactive
same,Potency,Tov112D,inactive
same,"activity change, negative = inhibition","[1]; Viability, at 45.9 µM (top of the series)",-19.3%
O=C(NCCCc1ccccc1)c1cccc(-c2cc(O)c3ncccc3c2)c1,Potency,CAOV3,inactive
same,Potency,CASKI,inactive
same,Potency,SKOV3,11.2 µM (active)
same,Potency,Tov-21-G,inactive
same,Potency,Tov112D,17.8 µM (active)
COc1cccc(OCCCN)c1-c1cc(Nc2cnc(C#N)cn2)n[nH]1,Potency,CAOV3,14.1 µM (active)
same,Potency,CASKI,inactive
same,Potency,[1]; HiBiT,15.7 µM (active)
same,Potency,[1]; Viability,17.6 µM (active)
FC(F)(F)c1ccc(/C=C/c2nc(COc3ccc(CCCCn4ccnn4)cc3)co2)cc1,Potency,CAOV3,inactive
same,Potency,HeLa,inactive
same,Potency,Hek293T,inactive
same,Potency,Tov-21-G,inactive
same,Potency,Tov112D,inactive
NCCOc1cc(C(=O)Nc2cc(OCCN)c3ccccc3n2)nc(C(=O)Nc2cc(OCCN)c3ccccc3n2)c1,Potency,CAOV3,inactive
same,Potency,Es-2,inactive
same,Potency,Hek293T,inactive
same,Potency,JEG-3,inactive
same,Potency,OV90,inactive
same,Potency,PA-1,7.94 µM (active)
same,Potency,SKOV3,8.91 µM (active)
CCCCNc1ncc2c(-c3ccc(S(=O)(=O)N4CCOCC4)cc3)nn(C3CCC(O)CC3)c2n1 (centres undefined),Potency,CAOV3,7.94 µM (active)
same,Potency,HeLa,10 µM (active)
same,Potency,JEG-3,inactive
Cc1cc(-c2nc(-c3ccc(OC(F)(F)F)cc3)no2)nn1Cc1ccnc(N2CCN(C3CC3)CC2)c1,Potency,CAOV3,inactive
same,Potency,Es-2,inactive
same,Potency,HeLa,inactive
same,Potency,Hek293T,inactive
same,Potency,JEG-3,inactive
same,Potency,PA-1,inactive
same,Potency,Tov-21-G,inactive
same,Potency,Tov112D,inactive
CCCC(Nc1nc(-c2ccc(NC(=O)NCC)c(OC)c2)ncc1C)c1cccnc1 (centres undefined),Potency,CAOV3,inactive
same,Potency,Es-2,0.251 µM (active)
same,Potency,HeLa,0.158 µM (active)
same,Potency,PA-1,0.251 µM (active)
same,Potency,Tov-21-G,0.316 µM (active)
same,Potency,Tov112D,0.158 µM (active)
COc1ccc(Cl)c(Nc2ncnc3cc(OCC4CCN(C)CC4)c(OC)cc23)c1,Potency,CAOV3,8.91 µM (active)
same,Potency,Es-2,inactive
same,Potency,HeLa,inactive
same,Potency,Hek293T,inactive
same,Potency,JEG-3,inactive
same,Potency,SKOV3,3.55 µM (active)
same,Potency,Tov-21-G,3.16 µM (active)
same,Potency,Tov112D,inactive
Cn1cc(-c2cnn3c(N)c(Br)c(C4CCCNC4)nc23)cn1 (centres undefined),Potency,CAOV3,inactive
same,Potency,CASKI,inactive
same,Potency,JEG-3,inactive
same,Potency,OV90,inactive
same,Potency,PA-1,14.1 µM (active)
same,Potency,Tov112D,inactive
CC(C)NC(=O)COc1cccc(-c2nc(Nc3ccc4[nH]ncc4c3)c3ccccc3n2)c1,Potency,CAOV3,25.1 µM (active)
same,Potency,HeLa,17.8 µM (active)
same,Potency,JEG-3,inactive
same,Potency,OV90,inactive
COc1ccc(Oc2c(Cl)cnn(-c3cc(C)cc(C)c3)c2=O)cc1,Potency,CAOV3,28.2 µM (active)
same,Potency,Es-2,inactive
same,Potency,HeLa,inactive
same,Potency,Hek293T,inactive
Cc1c(NC(=O)OCC2COCCN2)cn2ncnc(Nc3ccc4c(cnn4Cc4cccc(F)c4)c3)c12 (centres undefined),Potency,CAOV3,inactive
same,Potency,Es-2,inactive
same,Potency,HeLa,inactive
same,Potency,Hek293T,inactive
same,Potency,OV90,inactive
Cn1cc(-c2ccc(S(=O)(=O)n3ccc(/C=C/C(=O)Nc4ccccc4N)c3)cc2)cn1,Potency,CAOV3,17.8 µM (active)
same,Potency,Es-2,8.91 µM (active)
same,Potency,HeLa,10 µM (active)
same,Potency,JEG-3,10 µM (active)
same,Potency,OV90,15.8 µM (active)
same,Potency,PA-1,7.08 µM (active)
same,Potency,Tov112D,4.47 µM (active)
Cc1nc(-c2cn3c(n2)-c2ccc(-c4cnn(C(C)(C)C(N)=O)c4)cc2OCC3)n(C(C)C)n1,Potency,CAOV3,35.5 µM (active)
same,Potency,Es-2,inactive
same,Potency,HeLa,inactive
same,Potency,Hek293T,15.8 µM (active)
same,Potency,SKOV3,0.631 µM (active)
same,Potency,Tov-21-G,11.2 µM (active)
same,Potency,Tov112D,inactive
C/C=C/C=C/C=C/C(=O)O[C@@H]1C=C2COC(=O)[C@]2(O)[C@@]2(C)CCCC(C)(C)[C@H]12,Potency,CAOV3,inactive
same,Potency,Es-2,inactive
same,Potency,HeLa,inactive
same,Potency,Hek293T,inactive
same,Potency,JEG-3,inactive
same,Potency,OV90,inactive
same,Potency,PA-1,inactive
same,Potency,Tov-21-G,inactive
same,Potency,Tov112D,inactive
CCN1CCN(Cc2ccc(NC(=O)c3ccc(C)c(Oc4ccnc5[nH]ccc45)c3)cc2C(F)(F)F)CC1,Potency,CAOV3,inactive
same,Potency,Es-2,inactive
same,Potency,HeLa,inactive
same,Potency,Hek293T,inactive
same,Potency,Tov-21-G,12.6 µM (active)
COc1cc2c(NC3CCN(C(C)C)CC3)nc(N3CCC(F)(F)CC3)nc2cc1OCCCN1CCCC1,Potency,CAOV3,8.91 µM (active)
same,Potency,CASKI,31.6 µM (active)
same,Potency,JEG-3,22.4 µM (active)
same,Potency,OV90,11.2 µM (active)
same,Potency,PA-1,22.4 µM (active)
CC(C)S(=O)(=O)NC[C@H](C)c1ccc(-c2ccc(CCNS(C)(=O)=O)cc2)cc1,Potency,CAOV3,inactive
same,Potency,Es-2,inactive
same,Potency,HeLa,inactive
same,Potency,Hek293T,8.91 µM (active)
same,Potency,JEG-3,inactive
same,Potency,PA-1,inactive
same,Potency,SKOV3,17.8 µM (active)
same,Potency,Tov-21-G,inactive
C=C(NC(=O)C(=C)NC(=O)c1csc(C2=NC3c4csc(n4)C4NC(=O)c5csc(n5)C(C(C)(O)C(C)O)NC(=O)C5CSC(=N5)/C(=C/C)NC(=O)C(C(C)O)NC(=O)c5csc(n5)C3(CC2)NC(=O)C(C)NC(=O)C(=C)NC(=O)C(C)NC(=O)C(C(C)CC)NC2C=Cc3c(C(C)O)cc(nc3C2O)C(=O)OC4C)n1)C(N)=O (centres undefined),Potency,CAOV3,25.1 µM (active)
same,Potency,HeLa,inactive
same,Potency,Hek293T,17.8 µM (active)
same,Potency,OV90,inactive
same,Potency,PA-1,28.2 µM (active)
same,Potency,Tov112D,inactive
